# From PubChem
# FEN1 inh – qHTS Assay for the Inhibitors of Human Flap endonuclease 1 (FEN1); AID 588795, 2011; 390,000 compounds, 0.35% hits; Recombinant FEN1 flap cleavage, fluorescence, 15 min; Potency, µM (doses to about 114 µM), inactives show at the highest dose activity change, negative = inhibition, most hits filed as inhibitors; also: % is scaled to controls: 0 for no effect and ±100 for the full control effect; nearly all actives have a fitted effect of over 65% in size
#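 In this screen, 50 nM flap DNA substrate was added to 10 nM FEN1 pretreated with compound for 15 min at room temperature; cleavage was followed with reads at 0 and 15 min, and Hill fitting gave concentration–response parameters.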
# Pol beta inh – qHTS Assay for Inhibitors of DNA Polymerase Beta; Pol beta primer extension/strand displacement, fluorescence kinetic; Potency, µM (doses to about 114 µM), for the others: at the top dose activity change, negative = inhibition, most hits filed as inhibitors; 340,000 compounds, 1.3% hits; also: % is scaled to controls: 0 for no effect and ±100 for the full control effect
#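 Reaction started by 50 nM substrate onto compound-treated Pol beta (10 nM, 15 min preincubation, room temperature); plates read at 0 min and 10 min. Normalized concentration-effect data fitted by four-parameter Hill equation.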
# WRN helicase inh – qHTS for Inhibitors of WRN Helicase. Bifunctional 3'-5' exonuclease/ATP-dependent helicase WRN (Homo sapiens), Q14191. WRN helicase unwinding, fluorescent forked duplex, kinetic. Potency, µM (top dose mostly 114 µM), inactives show top-dose activity change, negative = inhibition, hits mostly inhibitors. 360,000 compounds, 0.46% hits. AID 651768, 2012; also: % is scaled to controls: 0 for no effect and ±100 for the full control effect; nearly all actives have a fitted effect of over 55% in size
#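 WRN at 20 nM final was preincubated with compound for 15 min at room temperature; reaction started with 100 nM forked duplex oligonucleotide carrying fluorophore and quencher plus 2 mM ATP (final). Unwinding followed kinetically by red fluorescence (ex 525/em 598 nm).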
# POLH inh – qHTS for Inhibitors of Polymerase Eta. recombinant Pol eta, fluorescent DNA replication assay. Potency, µM (highest dose often 114 µM), for the others: top-dose activity change, negative = inhibition, actives largely listed as inhibitors. 390,000 compounds, 1.2% hits. AID 588591, 2011; also: % is scaled to controls: 0 for no effect and ±100 for the full control effect
#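 Pol eta at 10 nM preincubated with compounds 15 min at room temperature; reaction started with fluorescent substrate (50 nM final) and read kinetically at 0 and 10 min.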
# POLI inh – qHTS for Inhibitors of Polymerase Iota; Pol iota fluorescent replication assay, 10 min; 390,000 compounds, 1% hits; Potency, µM (doses to about 115 µM), inactives show top-dose activity, negative = inhibition, hits mostly inhibitors; DNA polymerase iota (Homo sapiens), Q9UNA4; AID 588590, 2011
#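 Pol iota at 10 nM preincubated 15 min with compounds at room temperature; reaction started with fluorescent substrate, 50 nM final. Fluorescence read kinetically at 0 and 10 min; buffer-only wells as negative control.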
# POLK inh – qHTS for Inhibitors of Polymerase Kappa; DNA polymerase kappa (Homo sapiens), Q9UBT6; purified Pol kappa, fluorescent DNA synthesis assay, 10 min; 400,000 compounds, 0.53% hits; Potency, µM (series often up to 107 µM), without a hit: at the top dose activity, negative = inhibition, usual class: inhibitors; also: % is scaled to controls: 0 for no effect and ±100 for the full control effect
#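 50 nM final substrate added after 15 min RT preincubation of 10 nM Pol kappa with compound; fluorescence read at 0 and 10 min.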
# An asterisk follows results filed as active; ? = inconclusive; . = no result given; ! = a repeat was not active; [ ] = remark or other dose. Sampled rows, rich in hits. Any-hit rate of the full collection: about 2.4%. Calls follow the shape of the dose curve; as a rule, active = well fitted curve in the direction sought with a large enough effect; inconclusive = small, poorly fitted or top-dose-only effect, or another doubt; inactive = no such curve, though single readings can be large; an effect the other way counts as inactive or inconclusive. Potency is read from the fitted curve at half-maximal effect.
SMILES,FEN1 inh,Pol beta inh,WRN helicase inh,POLH inh,POLI inh,POLK inh
O=C(NCCC1=CCCCC1)C(=O)NCc1ccccc1,-1.0%,1.2%,6.3%,-10.2%,16.3%,4.0%
C=C(CCC12O[C@H](C(=O)O)[C@@](O)(C(=O)O)[C@](C(=O)O)(O1)[C@H](OC(=O)/C=C/[C@@H](C)C[C@@H](C)CC)[C@H]2O)[C@@H](OC(C)=O)[C@H](C)Cc1ccccc1,.,.,.,.,.,3.55µM*
Cc1nnc(N/N=C/c2ccccc2O)n1N,0.9%,-0.1%,-5.6%,-10.9%,14.1µM*,-18.5%
CC(C)CN1CC[C@@]2(CCCN(C(=O)c3cc(C(F)(F)F)cc(C(F)(F)F)c3)C2)C1,.,.,.,.,.,-16.5%[60.1 µM]
COC1=C(Br)C(=O)c2ncccc2C1=O,?,.,10µM*,3.16µM*,1.26µM*,-11.0%
COc1cccc(NC(=O)/C(C#N)=C/c2c(C)n(Cc3ccccc3)c3ccccc23)c1,-1.6%,?,.,-17.8%,-14.0%,-11.7%
C#CCOCCOCCOCCNc1nc(N2CCN(C(=O)Cn3cc(CCO)nn3)CC2)nc(N2CCN(C(=O)[C@H]([C@@H](C)CC)n3cc(CCCN=C(N)N)nn3)CC2)n1,0.7%,.,-5.7%,-18.9%,12.2%,8.0%
O=C(CSc1ccccc1)Nc1ccc(C(=O)Nc2ccc(O)cc2)cc1,-12.3%,79.4µM*,-7.2%,-3.1%,-18.6%,-9.8%
C#CCNC(=O)C1=C[C@@H](c2ccc3c(c2)OCO3)C[C@@H](OCCCCO)O1,7.9%,.,-19.7%,?,50.1µM*,-39.0%
O=C(Nc1cc(Sc2ccccn2)cc([N+](=O)[O-])c1)c1ccc([N+](=O)[O-])cc1,-26.5%,3.1%,31.6µM*,?,0.0%,-2.4%
O=C(CSc1nc2ccccc2c(=O)n1Cc1ccccc1)Nc1ccc(Br)cc1C(=O)O,-21.5%,?,1.7%[11.6 µM],89.1µM*,?,-17.0%
CCOc1ccc(Cn2nnc3c(=O)[nH]c(C4CCN(C(=O)c5ccccc5)CC4)nc32)cc1,-10.1%,16.6%,.,-10.8%,-8.4%,-4.1%
O=C(O)c1ccc(N/N=C/c2ccc(-c3cccc(Cl)c3)o2)cc1,?,?,-17.9%,79.4µM*,?,-22.7%
Cc1cc2nc(N(Cc3cccnc3)C(=O)c3ccc(Cl)s3)sc2cc1C,7.5%,0.2%,.,-21.9%,-14.9%,0.5%[60.1 µM]
O=C(Nc1ccc(Cl)c([N+](=O)[O-])c1)c1ccncc1,14.7%,9.3%,-27.8%,-17.0%,-0.2%,-7.6%
CCC(=O)Nc1cc2c3c(c1)CCN3C(=O)CC2,-17.0%,37.5%,3.8%,7.7%,?,79.4µM*
O=C(CSc1nc2c([nH]c3ccccc32)c(=O)n1-c1cccc(C(F)(F)F)c1)N1CCc2ccccc21,-2.0%,6.9%,.,-12.6%,9.8%,-4.0%[60.1 µM]
COc1cc(/C=N/N2C(C)CCCC2C)cc(Br)c1O (stereo unspecified),-2.9%,7.8%,5.4%,-12.4%,-21.1%,1.2%
COc1cc(OC)cc(C(=O)N[C@H](C(=O)OCC(=O)Nc2sccc2C#N)C(C)C)c1,-7.1%,?,-5.4%[11.6 µM],50.1µM*,?,?
COC(=O)c1[nH]c2c(c1C)C(=O)CC(c1ccc(C)cc1)C2 (stereo unspecified),-1.2%,31.7%,-21.2%[57.1 µM],?,17.1%,2.6%
